Experimental data taken from PubChem BioAssay (NCI).
Compounds without any hit were thinned out: in the full panel of roughly 83,000, 20% have a hit.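 96-well plates, one dose, 48 hours. Percent growth reported; active if below 10.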 Activity calls are given as the source filed them.

Key:
Assay in all cases: NCI-60 one-dose screen, 48 h (100 = growth as untreated, 0 = no growth, -100 = all killed)
Settings in all cases: 10 µM unless noted
[1] = test system: NCI-H226 lung
[2] = test system: NCI-H322M lung
[3] = test system: HOP-62 NSCLC
[4] = test system: NCI-H460 lung
[5] = test system: HOP-92 NSCLC
[6] = test system: NCI-H522 lung
[7] = test system: A549/ATCC NSCLC
[8] = test system: 786-0 renal
[9] = test system: COLO 205 colon
[10] = test system: DU-145 prostate

Measured: growth

CCN1C(=S)N(CC)C2C1NN=C1SC(c3ccccc3)=CC(=O)N12 (stereo not given)
inactive: [1] 101% | [2] 110% | [3] 100% | [4] 117% | [5] 103% | [6] 94.5% | [7] 101% | [8] 104% | [9] 115% | [10] 117%

Nc1cc(-c2c[nH]c3ccc(F)cc23)nc2cc(-c3c[nH]c4ccc(F)cc34)nn12
inactive: [1] 97.4% | [2] 94.1% | [3] 101% | [4] 32.2% | [5] 83.5% | [6] 90.3% | [7] 79.5% | [8] 66.3% | [9] 118% | [10] 72.7%

CCCSc1nc(Nc2ccc(/C(C)=N\NC(N)=S)cc2)c(C#N)c(-c2ccc(OC)cc2)n1
active: [5] -20.9% | [8] 5.18%
inactive: [1] 27% | [2] 80.8% | [3] 31.6% | [4] 42.8% | [6] 89% | [7] 60.6% | [9] 113% | [10] 52.2%

CC(O)C(NC(=O)C1CCCN1C(=O)CNC(=O)C1CC(=O)NCC(=O)NC(Cc2c[nH]c3ccccc23)C(=O)NC(Cc2ccc(O)cc2)C(=O)NCC(=O)NC(CO)C(=O)NC(CCC(N)=O)C(=O)NC(Cc2c[nH]c3ccccc23)C(=O)N1)C(=O)NCC(=O)NC(CCC(N)=O)C(=O)NC(CCCNC(=N)N)C(=O)NC(CC(=O)O)C(=O)O (stereo not given)
inactive: [1] 107% | [2] 95.2% | [3] 105% | [4] 105% | [5] 94% | [6] 94.9% | [7] 105% | [8] 108% | [9] 109% | [10] 104%

CS(=O)(=O)c1ccc(-c2nc3ccccn3c2-c2nc3ccc([N+](=O)[O-])cc3[nH]2)cc1
inactive: [1] 92.2% | [2] 92% | [3] 105% | [4] 101% | [5] 93.7% | [6] 92.4% | [7] 99.8% | [8] 101% | [9] 103% | [10] 99.8%

[Cl][Ru].c1ccc(-c2cc(-c3ccccn3)nc(-c3ccccn3)c2)cc1.c1ccc(-c2ccnc3c2ccc2c(-c4ccccc4)ccnc23)cc1
active: [1] -18% | [2] -6.84% | [4] -63% | [5] -42.9% | [6] -52.8% | [8] 6.1% | [9] -77.9% | [10] 7.67%
inactive: [3] 25.1% | [7] 14.8%

CS(=O)(=O)c1ccc(-c2nc3ccccn3c2C=Nc2ccc(Cl)cc2)cc1
inactive: [1] 102% | [2] 76.7% | [3] 82.8% | [4] 57.7% | [5] 98.5% | [6] 58.6% | [7] 72.1% | [8] 69.5% | [9] 99.6% | [10] 61.3%

COc1ccc(-c2nc3ccc(-c4nnc(SCC(=O)Nc5ccc(C(C)=O)cc5)o4)cc3[nH]2)cc1
inactive: [1] 100% | [2] 110% | [3] 113% | [4] 103% | [5] 114% | [6] 103% | [7] 112% | [8] 105% | [9] 113% | [10] 110%

Clc1ccc(-c2cn3cc(Cc4ccc(Cl)c(Cl)c4)sc3n2)cc1
inactive: [1] 85.7% | [2] 70.5% | [3] 70.4% | [4] 22.5% | [5] 81.8% | [6] 76% | [7] 61.3% | [8] 84% | [9] 42.7% | [10] 69.6%

COc1ccc(-c2csc(N/N=C/c3c(-c4ccc(S(C)(=O)=O)cc4)nc4ccccn34)n2)cc1
inactive: [1] 115% | [2] 106% | [3] 121% | [4] 109% | [5] 99.9% | [6] 104% | [7] 105% | [8] 82.7% | [9] 120% | [10] 113%

CC(C)(C)Nc1nc2c(OCCc3ccccc3)cccn2c1-c1ccccc1Cl
inactive: [7] 11.6% | [10] 21.1%
active: [1] -0.3% | [2] 8.57% | [3] -22.1% | [4] 0.335% | [5] -74.8% | [6] -13.4% | [8] 6.01% | [9] -76.6%

Cc1nc(-c2cc3ccccc3oc2=O)ccc1C(=O)/C=C/c1ccc(Cl)c(Cl)c1
inactive: [1] 108% | [2] 104% | [3] 107% | [4] 100% | [5] 95.4% | [6] 98.9% | [7] 107% | [8] 99.3% | [9] 113% | [10] 102%

CC(=O)Nc1cc(F)cc(-c2ccc3[nH]cc(-c4ccccc4)c3n2)c1
inactive: [1] 30.9% | [2] 33.4% | [7] 20.1% | [10] 39.8%
active: [3] 3.09% | [4] 3.95% | [5] 0.206% | [6] -67.6% | [8] 1.48% | [9] -68.2%

O=C(CSc1nc2sc3c(c2c(=O)n1-c1ccc(Cl)cc1)CCCC3)NNC(=O)Nc1cccc(C(F)(F)F)c1
active: [4] 5.83% | [5] -14.1%
inactive: [1] 32.6% | [2] 49.4% | [3] 37.9% | [6] 23.1% | [7] 24% | [8] 30.3% | [9] 27% | [10] 18.2%
